# Reference: the supplement of paper PMC10933113
# ± gives the uncertainty stated by the source.
# System: THP-1
# Experiment: CD54 surface expression induction over DMSO control (% over DMSO); higher = stronger dendritic cell activation
# Conditions: exposure time: 24 h
# Description: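 hCLAT-like CD54 and CD86 surface expression on THP1 cells after 24 h exposure at a single concentration (highest non-cytotoxic concentration, or 100-200 µM if not cytotoxic). Flow cytometry (iQue) was run on 5,000 live cells.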
row,Structure (SMILES),CD54 surface expression induction
1,"CC(C)=CCC/C(C)=C\CO [(2Z)-3,7-Dimethylocta-2,6-dien-1-ol] (200 µM)",-9.15 ± 2.5
2,"Nc1nnc(-c2ccc([N+](=O)[O-])o2)o1 [2-Amino-5-(5-nitro-2-furyl)-1,3,4-oxadiazole] (10 µM)",-7.68 ± 3.2
